Reference: PubChem BioAssay (Tox21)
Where “and” joins values, the source holds several entries; their conditions need not be identical. Equal entries are not always repeated. Records with an inconclusive call do not appear. Unmarked numbers belong to inactive results. Calls of active or inactive are those of the source. Calls come from the whole dose curve; as a rule, active = well fitted cell-killing curve with a large enough effect in the repeat runs; inconclusive = weak or mixed curves; inactive = no such curve, though single readings can be large or run the other way.

Test: qHTS assay for identifying genotoxic compounds that show differential cytotoxicity against isogenic chicken DT40 cell lines with known DNA damage response pathways - Rad54/Ku70 mutant cell line (AID 743015); note: nearly all actives have a fitted effect of over 60% in size
Conditions: DT40 Rad54/Ku70 mutant viability, CellTiter-Glo, 40 h; series mostly up to 66.8 µM; activity change, negative = cytotoxicity: at the top concentration
Source text: National Center for Advancing Translational Sciences [NCATS]
NIH Chemical Genomics Center [NCGC]
U.S. Environmental Protection Agency [EPA]
National Institutes of Environmental Health Sciences [NIEHS]
National Toxicology Program [NTP]
U.S. Food and Drug Administration [FDA]
DNA repair pathways play a critical role in cellular homeostasis by repairing DNA damage induced by endogenous processes and xenobiotics. Isogenic chicken DT40 cell lines deficient in different DNA repair pathways can be used to identify genotoxic compounds and aid in characterizing the nature of the DNA damage induced. Two DNA repair-deficient cell lines with disrupted genes, Rad54/Ku70 or Rev3, were used to screen the Tox21 10K compound library. Possible genotoxicity was based on the presence of a significant increase in cytotoxicity in one or more of the DNA repair-deficient cell lines compared to that observed in the parental DNA repair-proficient cell line. CellTiter Glo viability assay (Promega, Madison, WI) was used to measure cell viability in these cells after compound treatment. This assay includes the data from the Rad54/Ku70 mutant cell line.
Tox21 Assay Protocol Summary:
300 DT40 mutant cells in 5 uL/well were dispensed into white, solid-bottom 1536-well plates using a Multidrop Combi (ThermoFisher Scientific, Waltham, MA) dispenser. After the assay plates were incubated at 37 C/5% CO2 for approximately 0.5 hour, 23 nL of compounds dissolved in DMSO, positive controls or DMSO only was transferred into the assay plate by a pintool work station (Kalypsys, San Diego, CA). The assay plates were incubated at 37 C/5% CO2 for 40 hours. After 5 uL per well of CellTiter-Glo reagent was added into each well of the assay plates, the plates were incubated for 30 min at room temperature and the luminescence intensity of the plates was measured using a ViewLux (PerkinElmer, Shelton, CT) plate reader.
% is set by controls: 0 for no effect and ±100 for the full control effect; potency is the fitted concentration of half-maximal effect.

Structure (SMILES) | activity change, negative = cytotoxicity | Potency
COc1cccc(OC)c1C(=O)N[C@@H]1C(=O)N2[C@@H]1SC(C)(C)[C@@H]2C(=O)O | 0.366% | 
COc1cc(-c2ccc(=O)[nH]n2)ccc1OC(F)F | 1.32% | 
CCC1C(=O)OCC1Cc1cncn1C (stereo not given) | 3.74% | 
O=C(O)CCSCCC(=O)O | -11% | 
CCOCC(C)O (stereo not given) | -17.5% | 
CNCCO | 4.78% | 
[K+] | 8.99% | 
Cc1ncc([C@@H](CCCCCCc2ccc3c(n2)NCCC3)CC(=O)O)cn1 | -20.8% | 
CCCCN1C=CN(C)C1 | 13.8% [at 30.7 µM] | 
Nc1ccn([C@@H]2O[C@H](CO)[C@@H](O)[C@@H]2O)c(=O)n1 |  | 43.3 nM (active)
C[N+](C)(C)CCCCCCCCCC[N+](C)(C)C | 4.27% | 
CC(N)C12CC3CC(CC(C3)C1)C2 (stereo not given) | -15% | 
CCCCCCC#CC(=O)OC | -5.46% | 
Cc1ccc(-c2ncc(Cl)cc2-c2ccc(S(C)(=O)=O)cc2)cn1 | 3.03% | 
O=S(=O)(O)c1cc(O)c(O)c(S(=O)(=O)O)c1 | 17.8% | 
CCCCS(=O)(=O)N[C@@H](Cc1ccc(OCCCCC2CCNCC2)cc1)C(=O)O | 1.17% | 
Cc1nc2ccc(CN(C)c3ccc(C(=O)N[C@@H](CCC(=O)O)C(=O)O)s3)cc2c(=O)[nH]1 |  | 2.1 nM (active) and 4.2 nM (active)
O=CN(CCO)CCO | -3.54% | 
O=C(O)c1cc(C(=O)O)cc(C(=O)O)c1 | 2.38% [at 95.1 µM] | 
COC(=O)Nc1ccc(Cl)c(Cl)c1 | 12.8% | 

Structure (SMILES) | activity change, negative = cytotoxicity | Potency
NC(=O)N[C@@H](CCC(=O)O)C(=O)O | 4.17% | 
Cc1ccc(C(=O)c2ccccc2)cc1 |  | 68600 nM (active)
CO[Si](C)(OC)c1ccccc1 | -7.69% | 
O=S(=O)(O)c1cccc(S(=O)(=O)O)c1 | -6.4% | 
C=C(C)C(=O)OCC1CCCO1 (stereo not given) | -2.04% | 
NCCCC(N)(C(=O)O)C(F)F (stereo not given) | 2.57% | 
CN1CC(=O)N/C1=N/C(=O)Nc1cccc(Cl)c1 |  | inactive
CCCCc1ccc2c(n1)[C@@H](c1ccc(OC)cc1C[C@H](C)C(=O)O)[C@H](C(=O)O)[C@H]2c1ccc2c(c1)OCO2 | 5.07% | 
CCN1C=CN(C)C1C (stereo not given) | 3.13% [at 95.1 µM] | 
CCCCCC(C)N (stereo not given) | 3.89% | 
CN1CCC(=C2c3ccccc3CCc3cccnc32)CC1 | -0.219% | 
CC1(C)OC[C@@H](COC(=O)CCc2ccc(OC[C@@H](O)CNCCNC(=O)N3CCOCC3)cc2)O1 |  | inactive
C1CCC2=NCCCN2CC1 | 0.0669% | 
O=C1CCCCCCCCCCCCCCO1 | 2.69% | 
CC1=NN(c2cc(S(=O)(=O)O)ccc2Cl)C(=O)C1N=Nc1ccccc1 (stereo not given) | 5.26% | 
CCC(=O)OCc1ccccc1 | -18.4% | 
CC(=O)Oc1cccc(C)c1 | 0.834% | 
CCCCOCCOC(=O)CCCCCCCCC(=O)OCCOCCCC | 5.73% | 
CC(=O)OCC(=O)[C@@]1(O)[C@H](C)C[C@H]2[C@@H]3CCC4=CC(=O)C=C[C@]4(C)[C@@]3(F)[C@@H](O)C[C@@]21C | -16% [at 30.7 µM] | 
CCCC(C)C(=O)OCC (stereo not given) | 6.33% | 
